Results as given in PubChem BioAssay AID1063 (University of Pittsburgh Molecular Library Screening Center, 2008).
Hit rate of the full screen: of about 200,000 compounds, about 18,000 (9%) were called active. The full list was thinned out, with actives kept by preference. A number with no mark means an inactive call. No stated cut-off is given here; in the data, active means inhibition above about 50%; inactive means the rest.

Test: Leishmania major promastigote growth inhibition, primary screen (AID 1063);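 further: promastigotes grown with compound for 44 hours at 28 °C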
Conditions: Leishmania major promastigotes, resazurin fluorescence viability; at 10 µM; stronger effect = higher value
For `CC(C)(C)NCc1cc(Br)ccc1OC1CCCC1`, the inhibition was 15.5%. Molecule `CCCCCCCCCOC1OC(CO)C(O)C(O)C1NC(C)=O` (stereo not drawn) has an inhibition of 16.4%. `Cc1ccc(S(=O)(=O)CCC(=O)OCc2ccccc2)cc1` showed an inhibition of -3.07%. With `Cc1ccc(-c2csc(SCC(=O)Nc3cc(C)on3)n2)cc1` the inhibition was -6.88%. With `COc1cc(NC(=S)N2CCCC(C)C2)c(OC)cc1Cl` (stereo not drawn) the inhibition was 6.09%. Work on `CCC(C)N(C)C1CCN(C(=S)Nc2ccc(OC)cc2)CC1` (stereo not drawn) yielded an inhibition of 34.2%. With `S=c1[nH]nc(CSCc2ccc(Cl)cc2Cl)n1-c1ccccc1` the inhibition was 14.5%. Work on `O=C1CC(=O)Nc2cc(S(=O)(=O)N3CCN(c4cccc(C(F)(F)F)c4)CC3)ccc2N1` yielded an inhibition of -5.33%. Molecule `C=CCNc1nc(Nc2ccc(Cl)cc2)nc(OC)n1` has an inhibition of 41.2%. With `Cc1ccc(-c2nc(-c3cccnc3)sc2CC(=O)Nc2ccc(C)c(Cl)c2)cc1` the inhibition was 78.2% (active). With `N=c1c2c3c(sc2ncn1CCCN1CCOCC1)CCCCC3` the inhibition was 90.5% (active). In the case of `Cc1cccc(NC(=S)N2CCCC(c3nc4ccccc4[nH]3)C2)c1` (stereo not drawn), the inhibition is reported as 99.1% (active). `COc1ccc(C2OCC3(CO2)SC(=O)NC3=O)cc1OC` (stereo not drawn) showed an inhibition of -7.62%. `Cc1cc(C)cc(C(=O)NCC(=O)OCC(=O)N2CCCCC2)c1` showed an inhibition of -9.27%. Molecule `COc1ccc(CNC(=O)C2CCN(S(C)(=O)=O)CC2)cc1` has an inhibition of 7.6%. With `CCCCC(=O)NNC(=S)NC(=O)C(c1ccccc1)c1ccccc1` the inhibition was 22.8%. In the case of `O=C1N=C(N2CCCC2)S/C1=C\c1cccc(Br)c1`, the inhibition is reported as 96.6% (active). `O=C(CCS(=O)(=O)Cc1ccccc1)Nc1ccc2c(c1)OCCO2` gave an inhibition of -2.36%. For `COCCn1c(C)cc(C(=O)COC(=O)/C=C/c2cccc(OC)c2)c1C`, the inhibition was 0.63%. With `O=C(c1ccc(F)cc1)n1cc(C(=S)N2CCOCC2)c2ccccc21` the inhibition was -2.86%. In the case of `Cc1ccc(NC(=O)CN(C)S(=O)(=O)c2cnc[nH]2)cc1C`, the inhibition is reported as -1.54%. `CC(=O)c1c(O)cc2n(c1=O)-c1ccc(Cl)cc1C2(C)C` showed an inhibition of -6.77%. Molecule `O=C(CO/N=C/c1ccc(OC(F)F)cc1)NCc1ccc(F)cc1` has an inhibition of 6.32%. Work on `CCCc1nc(SCC(=O)Nc2ccccc2OC)c2c(=O)n(C)c(=O)n(C)c2n1` yielded an inhibition of -9.77%. With `N#Cc1c(NC(=O)CCCl)sc2c1CCCCC2` the inhibition was -0.81%. In the case of `COc1ccc(CCNc2cc(C)nc3c(-c4ccc(Cl)cc4)c(C)nn23)cc1OC`, the inhibition is reported as 76.3% (active). In the case of `CCN(CC)P(=O)(Nc1ccc(SC(F)F)cc1)c1ccc(N(C)C)cc1NC(=O)c1ccco1` (stereo not drawn), the inhibition is reported as 85.2% (active). `CC(C)NC(=S)Nc1cccc2cnccc12` showed an inhibition of -1.24%. `Cc1ccccc1NS(=O)(=O)CCCCC(Cl)(Cl)Cl` gave an inhibition of 5.47%. Work on `Cc1cc([N+](=O)[O-])ccc1NC(=O)c1ccc(NC(=O)C(C)C)cc1` yielded an inhibition of -5.33%. In the case of `CC(=O)NC1=NN(C(C)=O)C(C)(CCS(=O)(=O)c2ccc(Cl)c(Cl)c2)S1` (stereo not drawn), the inhibition is reported as -0.49%. For `CCSC1=NCCN1S(=O)(=O)c1ccc(F)cc1`, the inhibition was -0.73%. For `Cc1nc2cc(NC(=O)NC3CC3)ccc2n1C`, the inhibition was -6.22%. `COc1cc(C2C(C(=O)Nc3ccccc3OC)=C(C)Nc3ncnn32)ccc1O` (stereo not drawn) gave an inhibition of -3.99%. In the case of `Cc1cc(OCCN2CCCC2)cc(C(C)C)c1`, the inhibition is reported as 92.5% (active). In the case of `COc1cc(C(=O)N2CCN(C/C=C/c3ccccc3)CC2)cc(OC)c1C`, the inhibition is reported as 54.7% (active). Molecule `C=CCn1c(=NC(=O)c2cccs2)sc2cc(NC(C)=O)ccc21` has an inhibition of 9.06%. `O=C(NC(=S)Nc1ccc(S(=O)(=O)N2CCOCC2)cc1)c1ccccc1[N+](=O)[O-]` showed an inhibition of 5.68%. `Cc1ccc(-c2nn(-c3ccccc3)cc2CN(Cc2ccccc2)C(=O)CCC(=O)O)o1` showed an inhibition of -2.65%. `CCCN(CC(=O)Nc1ccc(C(N)=O)cc1)CC(=O)Nc1ccccc1C` gave an inhibition of 7.98%. In the case of `N#C/C(C(=O)N1CCOCC1)=C1/SC(Cc2ccc(F)cc2)C(=O)N1c1ccccc1` (stereo not drawn), the inhibition is reported as -0.55%. In the case of `Cc1nc(N2CCC(C)CC2)c2c(C)c(C(=O)Nc3cc(F)ccc3C)sc2n1`, the inhibition is reported as 72.2% (active). In the case of `Cc1c(Cl)cccc1NC(=S)N(Cc1ccccc1)Cc1cccnc1`, the inhibition is reported as 90.4% (active). `CCC(=O)NCCc1nc2ccccc2n1CC` gave an inhibition of -0.68%. `O=C(NCCCN1CCOCC1)c1ccccc1NS(=O)(=O)c1ccc(Br)cc1` gave an inhibition of -7.24%. Molecule `COC(=O)c1c(NC(=O)CCCC(=O)O)sc2c1CCCCC2` has an inhibition of -4.64%. Molecule `CCOc1cc(N2CCOCC2)c(OCC)cc1NC(=O)c1cc(C)nc2ccccc12` has an inhibition of 6.2%. `CC(=O)NC(Cc1ccc(F)c(F)c1)C(=O)NC1CCN(c2nnnn2-c2ccccc2)CC1` (stereo not drawn) showed an inhibition of 9.51%. `COc1ccc(Cl)cc1NC(=O)C(C)N1CCc2ccccc21` (stereo not drawn) showed an inhibition of 16.9%. With `O=C(CSc1nnc(-c2ccncc2)o1)NCc1ccc(Cl)cc1` the inhibition was -6.74%. `Cc1cc(Oc2ccccc2)nc(N2CCOCC2)n1` gave an inhibition of -4.03%. Molecule `CCCNC(=O)c1ccccc1NC(=O)CSCc1ccc(OC)cc1` has an inhibition of 9.43%. In the case of `Cc1ccc(NC(=O)OCc2cncs2)cc1`, the inhibition is reported as -5.83%. Work on `Cn1nc(-c2ccccc2)c(CO)c1Sc1ccccc1` yielded an inhibition of 18.3%. Work on `Nc1nc(NCCCN2CCOCC2)nc(Nc2ccccc2)c1[N+](=O)[O-]` yielded an inhibition of 47.8%. For `O=C(/C=C/c1cccs1)c1cc(Cl)ccc1OC(=O)N1CCOCC1`, the inhibition was 100% (active). In the case of `Cc1ccc2nc(-c3cccnc3)c(NC3CCCC3)n2c1`, the inhibition is reported as 63.7% (active). With `Cc1noc(/C=C/c2ccco2)c1S(=O)(=O)N1CCC(C(=O)Nc2ccc(Cl)cn2)CC1` the inhibition was 74.5% (active). With `O=S1(=O)CCC(NC(=S)SCc2ccccc2Br)C1` (stereo not drawn) the inhibition was 89.6% (active). `COc1cc(C)c(S(=O)(=O)N2CCOCC2)c(C)c1C` gave an inhibition of -1.23%. `CCOC(=O)N1CCN(C(=O)c2cc3c(-c4ccc(Cl)cc4)nn(C)c3s2)CC1` gave an inhibition of 10.6%. For `c1ccc(-c2noc(-c3cccs3)n2)nc1`, the inhibition was -1.93%. In the case of `C=CCOC(=O)C1=C[C@@H](c2ccccc2)C[C@@H](OCc2ccc(CO)cc2)O1`, the inhibition is reported as 13.8%. For `CN1C(=O)/C(=C/C=C2\SCCN2C)OC1=S`, the inhibition was 12.9%. `Nc1ccc(C(=O)NCc2ccccc2)cc1` showed an inhibition of -6.94%. Work on `COc1cc(C(=O)N2C(=O)c3cccc(N)c3C2=O)cc(OC)c1OC` yielded an inhibition of -3.21%. Molecule `CCNC(=S)Nc1ccc(OC(F)(F)F)cc1` has an inhibition of -1.95%. Work on `CCCOC(=O)c1c(NC(=O)c2cnn3c2NC(c2ccccc2)CC3C(F)(F)F)sc2c1CCCC2` (stereo not drawn) yielded an inhibition of 4.09%. For `CCc1nnc(NS(=O)(=O)c2ccc(NC(=S)NC(=O)c3cccs3)cc2)s1`, the inhibition was -1.21%. For `Cc1c(Br)c([N+](=O)[O-])nn1CC(=O)Nc1sc2c(c1C(=O)OC(C)C)CCC(C)C2` (stereo not drawn), the inhibition was -5.92%. In the case of `CCOc1ccc(C(=O)NC2CCN(C(=O)Nc3ccccc3OC)CC2)cc1`, the inhibition is reported as -1.82%. `COc1ccc(C2CC(c3cccs3)=NN2C(=O)CSc2nnc(N)s2)cc1OC` (stereo not drawn) gave an inhibition of 2.75%. `COc1ccc(C)cc1-n1nnnc1SCc1nc2ccccc2c(=O)[nH]1` gave an inhibition of 2.27%. For `CCS(=O)(=O)c1ccc(O)c(NC(=O)COc2ccc(Cl)cc2)c1`, the inhibition was -12.8%. With `CCOc1ccc(CN(Cc2ccco2)S(=O)(=O)c2ccc(-n3cnnn3)c(OC)c2)cc1` the inhibition was 95.5% (active). In the case of `O=C(COC(=O)/C=C/c1cccc(Cl)c1)NCCc1ccccc1`, the inhibition is reported as 53.4% (active). Molecule `Cn1cc(-c2ccccc2)cc(C#N)c1=O` has an inhibition of -20%. `O=C(COC(=O)c1cnccn1)Nc1cccc2ccccc12` showed an inhibition of -4.62%. Work on `Cc1nc2cc(NCc3cccs3)ccc2n1C` yielded an inhibition of 9.59%. In the case of `CCCCn1c(CCCNC(=O)CC)nc2ccccc21`, the inhibition is reported as 12.4%. `CN(C(=O)CSc1nncc2ccccc12)C1CCCCC1` gave an inhibition of 0.99%. In the case of `Cc1cccc(C)c1NC(=O)c1ccc(CN2CCc3ccccc3C2)cc1`, the inhibition is reported as 73.9% (active). For `COc1ccc2c(c1)C=CC1(O2)N(CCO)c2ccccc2C1(C)C` (stereo not drawn), the inhibition was 99.2% (active). With `N#CC1=C(SCc2ccc(C#N)cc2)N=C(N)C(c2nc(-c3ccccc3)cs2)C12CCCCC2` (stereo not drawn) the inhibition was 98% (active). In the case of `S=C(Nc1ccc(Br)cc1Cl)NC1CCN(Cc2ccccc2)CC1`, the inhibition is reported as 90.3% (active). Work on `Cc1cc(NC(=O)CSc2nc3ccccc3n2CC(C)C)no1` yielded an inhibition of 10.5%. For `COc1ccc(-c2[nH]ncc2CN(C)Cc2cccnc2)c(F)c1`, the inhibition was 5.13%. In the case of `O=C(C1CCN(C2CCN(Cc3ccc4cc(F)ccc4n3)CC2)CC1)N1CCCC1`, the inhibition is reported as 48.3%. Work on `Cc1c(Cl)c([N+](=O)[O-])nn1CCCC(=O)Nc1cc(Cl)ccc1Cl` yielded an inhibition of 0.47%. Work on `Clc1cccc(N=C2NN=C(c3ccc4c(c3)OCCO4)CS2)c1` yielded an inhibition of 4.41%. For `CS(=O)(=O)N(CC(=O)N/N=C/c1ccccn1)c1ccc(Oc2ccccc2)cc1`, the inhibition was 32.9%. With `O=C(c1ccc(N2CCOCC2)c([N+](=O)[O-])c1)N1CCN(S(=O)(=O)c2cccs2)CC1` the inhibition was 26.9%. `CC(=O)Nc1ccccc1NC(=O)c1cc(C)cc(C)c1` showed an inhibition of -0.58%. With `Cc1ccccc1NC(=O)CN1C(=O)N/C(=C\c2cccn2-c2cccc(C(=O)O)c2)C1=O` the inhibition was -4.64%. Molecule `C/C=C/C=C/C(=O)OCC(=O)Nc1ccc(Cl)cc1` has an inhibition of 0.85%. `O=C(Nc1ccccc1)/C(=C/c1ccc([N+](=O)[O-])cc1)NC(=O)c1ccccc1` showed an inhibition of -0.93%. With `CS(=O)(=O)Nc1cccc(-c2cn3ccccc3n2)c1` the inhibition was -2.73%. With `Cc1[nH][nH]c(=O)c1C(c1ccc(-c2ccc(Cl)cc2)o1)c1c(C)[nH][nH]c1=O` the inhibition was 100% (active).
